Source: PubChem
In the library only some 7.8% were active in any assay of this set; here they are far more common.
Shh pathway inh: Hedgehog pathway signaling inhibitors, primary screen, luminescence, Shh-LIGHT2 cells, Gli-luciferase; Shh-LIGHT2 Gli-luciferase reporter, 30 h; inhibition, % (test concentration not listed); 2.1% of 22,000 active; AID 2313, 2010;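 active means mean inhibition across valid replicates above about 65%, limit read from the data; inconclusive means mean under the limit, yet half or more replicates past it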;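 further: pathway switched on by Shh-conditioned medium diluted 1 in 25 in low serum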
NOMO-1 viab: NOMO-1 AML cell viability reduction, primary screen, STK33 inhibitor project, CellTiter-Glo luminescence; NOMO-1 AML viability, 72 h; inhibition, % (no concentration beside the values); AID 2330, 2010; 7.5% of 37,000 active; in the data active means inhibition above about 80%; inconclusive means no clear call, values can overlap the other calls
MITF inhib: inhibitors of MITF, primary screen, MITF inhibitor project, cell-based, luminescence; TRPM1 promoter luciferase, 24 h; inhibition, % (test concentration not listed); 0.28% of 37,000 active; AID 2240, 2010; in the data active means inhibition above about 85%; inconclusive means no clear call, values can overlap the other calls; inactive means below about 68%;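 further: human melanocyte line stably carrying TRPM1 promoter luciferase reporter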
A number is an active result; i = inactive; ? = inconclusive; nt = no result shown.

SMILES | Shh pathway inh | NOMO-1 viab | MITF inhib
C[C@@H]1CN([C@@H](C)CO)C(=O)c2cc(NC(=O)CCCCCC(=O)Nc3ccccc3N)ccc2O[C@@H]1CN(C)Cc1ccc2c(c1)OCO2 | nt | 95 | i
O=c1c(Cl)c(NCc2ccco2)cnn1-c1ccccc1 | i | i | i
COc1ccccc1OCCCSc1nc(-c2ccccc2)cc(=O)[nH]1 | nt | i | i
Cn1c(=N)n(CCCOc2ccc(F)cc2)c2ccccc21 | i | 94 | i
O=C1C=C(NC2CCCC2)CC(c2ccccc2)C1 (stereo unspecified) | i | 111 | i
Cc1cc(C(=O)Oc2c(C)cc(C(=O)O)c(O)c2C)c(O)c(C)c1O | i | i | i
CNC(=O)COc1ccc(Nc2nnc(-c3ccc(OC)cc3)c3ccccc23)cc1 | nt | i | i
Cc1ccc2ccc(C(Nc3ccccn3)c3ccc(Cl)c(Cl)c3)c(O)c2n1 (stereo unspecified) | nt | 117 | i
C[C@@H]1CN([C@@H](C)CO)C(=O)c2cc(NC(=O)c3ccncc3)ccc2O[C@H]1CN(C)Cc1ccc(-c2ccccc2)cc1 | nt | i | i
C/C=C(\C)C(=O)O[C@@H]1C(C)=C2[C@H]3OC(=O)[C@](C)(O)[C@]3(O)[C@H](OC(=O)C(C)CC)C[C@@](C)(OC(C)=O)[C@@H]2[C@H]1OC(=O)CCCCCCC (stereo partly specified) | 99.0 | nt | nt
COc1ccc(N=C(C)c2c(C(F)(F)F)[nH]n(-c3nc4ccccc4s3)c2=O)cc1OC | i | i | i
C[C@@H]1CN([C@@H](C)CO)C(=O)c2cccc(NC(=O)c3nc4ccccc4s3)c2O[C@@H]1CN(C)Cc1ccc(C(=O)Nc2ccccc2N)cc1 | nt | 127.5 | i
C[C@H](CO)N1C[C@H](C)[C@@H](CN(C)Cc2ccc(C(=O)Nc3ccccc3N)cc2)Oc2c(NC(=O)c3nc4ccccc4s3)cccc2C1=O | nt | 110.3 | i
C[C@H](CO)N1C[C@H](C)[C@H](CN(C)CC2CCCCC2)Oc2c(NC(=O)Nc3ccc(C(F)(F)F)cc3)cccc2C1=O | i | 116 | i
Cc1ccc(/C(C#N)=C/c2ccc(N(C)C)cc2)cc1 | i | 115.6 | i
C[C@@H]1CN([C@@H](C)CO)C(=O)c2cccc(NC(=O)Nc3ccc(F)cc3)c2O[C@@H]1CN(C)Cc1ccc(-c2ccccc2)cc1 | i | 99 | i
Cc1noc(NS(=O)(=O)c2ccc(NC(=O)C3COc4ccccc4O3)cc2)c1C (stereo unspecified) | nt | i | i
C[C@H]1CN([C@@H](C)CO)C(=O)Cc2cc(NC(=O)Nc3ccccc3)ccc2O[C@H]1CN(C)S(=O)(=O)c1ccccc1 | i | i | i
CC1=C(C(=O)Nc2ccccc2C)C(c2cccc([N+](=O)[O-])c2)n2ncnc2N1 (stereo unspecified) | nt | i | i
C/C(=C/CO)CC[C@@H]1[C@@](C)(O)CCC2C(C)(C)CCC[C@]21C (stereo partly specified) | i | 100.7 | i
O=C(Nc1ccc(S(=O)(=O)Nc2ncccn2)cc1)c1c(Cl)cccc1Cl | nt | i | i
C[C@H](CO)N1C[C@H](C)[C@H](CN(C)Cc2ccc(-c3ccccc3)cc2)Oc2c(NC(=O)c3nc4ccccc4s3)cccc2C1=O | i | ? | i
CC1(C)CCC(C)(C)c2cc(C(=O)Nc3ccc(C(=O)O)cc3)ccc21 | ? | i | i
COc1ccc(CN(C)C[C@H]2OCCCC[C@@H](C)Oc3ccc(NC(=O)CCCCCC(=O)Nc4ccccc4N)cc3C(=O)N([C@H](C)CO)C[C@@H]2C)cc1 | nt | i | i
COc1ccc(CN(C)C[C@H]2Oc3ccc(NS(=O)(=O)c4ccc(OC)cc4)cc3C(=O)N([C@H](C)CO)C[C@@H]2C)cc1 | i | i | i
SMILES | Shh pathway inh | NOMO-1 viab | MITF inhib
COc1ccccc1NC(=O)CN(c1cc(Cl)c(Cl)cc1Cl)S(C)(=O)=O | nt | i | i
COc1ccc(C(Nc2ccccn2)c2ccc3ccc(C)nc3c2O)cc1C (stereo unspecified) | nt | i | i
CCc1ccc(C(Nc2ccccn2)c2cc(Cl)c3cccnc3c2O)cc1 (stereo unspecified) | nt | 123.3 | ?
COc1cc(-c2oc3cc(O)cc(O)c3c(=O)c2OC2OC(CO)C(O)C(O)C2O)ccc1O (stereo unspecified) | i | i | i
CS(=O)(=O)N1N=C(c2cccc(NS(=O)(=O)c3ccccc3)c2)CC1c1ccco1 (stereo unspecified) | nt | i | i
CC(=O)OC[C@H]1O[C@@H](Oc2ccccc2COC(=O)C2(O)C=CCCC2=O)[C@H](OC(C)=O)[C@@H](O)[C@@H]1O (stereo partly specified) | i | i | i
O=C(CSc1ncn(-c2ccccc2)n1)Nc1ccc(Cl)cc1 | nt | i | i
COc1cc(OC)cc(-c2nnc(SCC(=O)Nc3ccc(I)cc3)o2)c1 | nt | 90 | i
